Measured values reported in PubChem BioAssay (NCATS).
Results filed as inconclusive are left out. Activity calls are given as the source filed them. Unless noted, calls follow the shape of the dose curve; as a rule, active = well fitted curve in the direction sought with a large enough effect; inconclusive = small, poorly fitted or top-dose-only effect, or another doubt; inactive = no such curve, though single readings can be large; an effect the other way counts as inactive or inconclusive.

How the values were obtained:
[1] = molecular target: Cytochrome P450 3A4 (Homo sapiens) (UniProt P08684); assay: qHTS Assay for Inhibitors and Substrates of Cytochrome P450 3A4 (AID 884); also: % is scaled to controls: 0 for no effect and ±100 for the full control effect; nearly all actives have a fitted effect of over 50% in size
Cytochrome P450 3A4 (Homo sapiens), sequence (P08684 whole entry, looked up): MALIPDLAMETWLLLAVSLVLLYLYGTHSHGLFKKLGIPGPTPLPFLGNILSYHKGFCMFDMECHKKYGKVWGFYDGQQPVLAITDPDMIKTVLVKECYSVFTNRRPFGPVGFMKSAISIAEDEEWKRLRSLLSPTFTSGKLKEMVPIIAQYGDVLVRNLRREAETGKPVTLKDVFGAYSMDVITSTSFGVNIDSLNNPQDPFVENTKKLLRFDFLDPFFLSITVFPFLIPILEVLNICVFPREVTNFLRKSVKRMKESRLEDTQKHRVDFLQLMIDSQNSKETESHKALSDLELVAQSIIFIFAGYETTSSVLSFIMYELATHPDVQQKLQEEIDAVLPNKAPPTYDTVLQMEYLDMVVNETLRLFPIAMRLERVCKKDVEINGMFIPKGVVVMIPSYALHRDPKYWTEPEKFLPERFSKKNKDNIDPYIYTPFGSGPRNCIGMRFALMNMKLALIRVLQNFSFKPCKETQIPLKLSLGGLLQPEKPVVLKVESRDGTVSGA
How it was run: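 20 nM human CYP3A4 with 25 uM Luciferin-PPXE (at KM) in 200 mM KPO4, preincubated 10 min with compound; NADPH regeneration started a 60 min RT reaction. Luciferin detected by luminescence, normalized to 57 uM ketoconazole as full inhibition.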

[2] = Confirmation and Secondary Assay for Modulators of Hemoglobin Beta Chain Splicing at IVS2 654 locus (AID 910);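 also: HeLa cells stably carrying EGFP split by mutant beta-globin IVS2-654 intron; % of control where 0% means no effect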
How it was run: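 HeLa cells stably expressing EGFP interrupted by β-globin IVS2-654 intron, seeded overnight in Opti-MEM/2% FCS, then treated 2 days at 37 °C. Restored splicing read as total peak GFP intensity per well by laser scanning cytometry (488 nm excitation, 500–520 nm emission); 500 nM antisense PNA as control.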

[3] = Confirmation and Secondary Assay for Modulators of Hemoglobin Beta Chain Splicing at IVS2 705 locus (AID 930);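 also: HeLa cells stably expressing the EGFP-705 splicing reporter; GFP fluorescence per well restored by corrected splicing of the IVS2-705 intron in EGFP; % of control where 0% means no effect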
How it was run: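 HeLa cells stably carrying EGFP interrupted by mutant beta-globin intron 2 (IVS2-705) treated 2 days at 37C with compound; 500 nM antisense PNA as control. Correct splicing read as total peak GFP intensity per well by laser-scanning cytometry.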

[4] = qHTS Assay for Lipid Storage Modulators (AID 1519; calls by dose curve; as to activity change, negative = inhibition: % is scaled to controls: 0 for no effect and ±100 for the full control effect); details: Drosophila S3 cells, BODIPY lipid droplet/cell ratio, laser cytometry, cells loaded with oleic acid
How it was run: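 Cells seeded at 5,000 per well were treated with compounds over a concentration series and loaded with oleic acid (400 uM, as added). Lipid droplet fluorescence (488 nm excitation, 500-530 nm channel) was read by laser-scanning cytometry and normalized to 20 uM Triacsin C.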

[5] = molecular target: Ubiquitin carboxyl-terminal hydrolase 1 (Homo sapiens) (UniProt O94782); assay: Inhibitors of USP1/UAF1: Pilot qHTS (AID 504865);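 also: rhodamine fluorescence freed from ubiquitin-rhodamine substrate followed over time; top concentration of the series differs between compounds; % is scaled to controls: 0 for no effect and ±100 for the full control effect; nearly all actives have a fitted effect of over 35% in size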
Ubiquitin carboxyl-terminal hydrolase 1 (Homo sapiens), sequence (O94782 whole entry, looked up): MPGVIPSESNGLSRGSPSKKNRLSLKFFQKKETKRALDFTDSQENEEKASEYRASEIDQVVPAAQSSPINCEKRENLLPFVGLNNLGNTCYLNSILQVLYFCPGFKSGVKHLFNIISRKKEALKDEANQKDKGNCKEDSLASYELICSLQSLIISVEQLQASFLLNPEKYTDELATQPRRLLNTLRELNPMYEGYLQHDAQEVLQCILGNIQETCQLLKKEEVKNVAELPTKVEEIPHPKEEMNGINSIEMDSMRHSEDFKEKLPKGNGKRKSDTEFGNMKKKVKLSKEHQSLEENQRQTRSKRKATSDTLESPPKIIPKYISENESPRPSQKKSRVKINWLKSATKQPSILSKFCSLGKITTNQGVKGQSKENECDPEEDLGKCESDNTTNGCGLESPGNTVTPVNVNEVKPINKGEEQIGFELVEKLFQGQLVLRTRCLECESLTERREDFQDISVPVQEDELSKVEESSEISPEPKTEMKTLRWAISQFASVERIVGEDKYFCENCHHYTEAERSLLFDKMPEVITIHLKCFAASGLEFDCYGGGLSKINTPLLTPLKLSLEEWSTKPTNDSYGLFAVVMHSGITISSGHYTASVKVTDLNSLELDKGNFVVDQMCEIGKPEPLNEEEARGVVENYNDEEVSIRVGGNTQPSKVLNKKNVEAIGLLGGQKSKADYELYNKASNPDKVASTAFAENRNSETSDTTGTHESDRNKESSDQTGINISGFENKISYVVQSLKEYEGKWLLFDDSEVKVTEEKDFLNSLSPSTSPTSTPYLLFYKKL
How it was run: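 Deubiquitinase activity followed as kinetic rhodamine fluorescence release from 150 nM Ub-Rho. 1 nM USP1/UAF1 with compound, after 15 min room-temperature preincubation, in HEPES pH 7.8 buffer containing TCEP, EDTA, BSA and Tween-20.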

[6] = molecular target: ATP-dependent 6-phosphofructokinase (Trypanosoma brucei brucei) (UniProt O15648); assay: qHTS Assay to Find Inhibitors of T. brucei phosphofructokinase: hit validation (AID 492961); also: % is scaled to controls: 0 for no effect and ±100 for the full control effect
ATP-dependent 6-phosphofructokinase (Trypanosoma brucei brucei), sequence (O15648 whole entry, looked up): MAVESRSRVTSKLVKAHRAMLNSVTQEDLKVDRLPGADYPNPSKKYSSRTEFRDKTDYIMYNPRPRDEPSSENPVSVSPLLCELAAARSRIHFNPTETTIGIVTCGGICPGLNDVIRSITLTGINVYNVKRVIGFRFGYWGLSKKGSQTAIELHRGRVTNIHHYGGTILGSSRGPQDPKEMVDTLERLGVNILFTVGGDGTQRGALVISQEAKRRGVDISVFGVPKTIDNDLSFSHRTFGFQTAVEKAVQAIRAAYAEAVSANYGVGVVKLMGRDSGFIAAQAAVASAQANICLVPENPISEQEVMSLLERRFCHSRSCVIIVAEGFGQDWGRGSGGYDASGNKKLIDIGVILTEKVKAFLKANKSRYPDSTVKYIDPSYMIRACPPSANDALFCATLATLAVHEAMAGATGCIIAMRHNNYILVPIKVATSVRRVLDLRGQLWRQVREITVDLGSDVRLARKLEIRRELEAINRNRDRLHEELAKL
How it was run: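 Luminescence from ADP-Glo reports ADP generated as T. brucei PFK (1.25 nM) phosphorylates 0.5 mM fructose-6-phosphate using 0.1 mM ATP. Reactions ran 45 min at room temperature, pH 8.0.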

[7] = molecular target: Luciferin 4-monooxygenase (Photinus pyralis) (UniProt P08659); assay: Biochemical firefly luciferase enzyme assay for NPC (AID 624030);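 also: purified P. pyralis luciferase at 10 nM with luciferin and ATP substrate; 0% = DMSO and -100% = full luciferase inhibition by PTC124 control; nearly all actives have a fitted effect of over 70% in size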
Luciferin 4-monooxygenase (Photinus pyralis), sequence (P08659 whole entry, looked up): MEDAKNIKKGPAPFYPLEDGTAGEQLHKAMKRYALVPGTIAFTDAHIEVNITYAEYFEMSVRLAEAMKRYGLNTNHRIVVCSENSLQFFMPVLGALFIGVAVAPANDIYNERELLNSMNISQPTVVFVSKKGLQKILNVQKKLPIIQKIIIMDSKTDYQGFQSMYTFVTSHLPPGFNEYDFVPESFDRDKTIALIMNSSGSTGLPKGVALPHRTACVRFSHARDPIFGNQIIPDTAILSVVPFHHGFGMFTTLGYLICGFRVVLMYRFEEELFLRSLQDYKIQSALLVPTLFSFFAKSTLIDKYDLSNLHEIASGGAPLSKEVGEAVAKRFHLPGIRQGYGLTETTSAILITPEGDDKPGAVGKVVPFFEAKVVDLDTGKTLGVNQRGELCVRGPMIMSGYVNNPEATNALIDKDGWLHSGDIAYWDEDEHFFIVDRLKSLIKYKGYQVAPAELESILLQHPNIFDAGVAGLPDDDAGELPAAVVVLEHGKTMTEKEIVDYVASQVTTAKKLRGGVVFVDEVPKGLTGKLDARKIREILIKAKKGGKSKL
How it was run: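 Purified P. pyralis luciferase at 10 nM in 50 mM Tris Acetate (final), luminescence read within 5 minutes of enzyme addition to compounds. Activity normalised to PTC124 versus DMSO; concentration-response curves classed by r2, magnitude and activity.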

[8] = qHTS profiling for inhibitors of Plasmodium falciparum proliferation (AID 504749); also: potency is read from the fitted curve at half-maximal effect; nearly all actives have a fitted effect of over 60% in size; details: P. falciparum in erythrocytes, SYBR Green DNA, 72 h
How it was run: (§1)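 P. falciparum-infected erythrocytes (0.3% parasitemia, 2.5% hematocrit) incubated with compound 72 h at 37 C, 5% CO2. Parasite DNA detected by SYBR Green after lysis, overnight at room temperature; normalised to 0.29 uM artemisinin and DMSO.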

AS120 = assay: as above; details: P. falciparum in erythrocytes, SYBR Green DNA, 72 h; series mostly up to 28.7 µM
How it was run: as §1

ATS189 = assay: as above; details: P. falciparum in erythrocytes, SYBR Green DNA, 72 h; series mostly up to 28.7 µM
How it was run: as §1

DFO2036 = assay: as above; details: P. falciparum in erythrocytes, SYBR Green DNA, 72 h; series mostly up to 28.7 µM
How it was run: as §1

[9] = Stat Signaling Pathway (AID 446; active = well fitted curve in either direction with a large enough effect, not every such curve was filed as active;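 also: ME-180 cervical cancer cells given 40 pM IL-6 alongside compound; SIE-controlled beta-lactamase reporter measured as 460/530 nm FRET emission ratio; % is scaled to controls: 0 for no effect and ±100 for the full control effect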)
How it was run: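 IL-6/STAT signaling read in ME-180 cells via an SIE beta-lactamase reporter. Stimulus was 40 pM IL-6 (its AC50) for 5 hrs, so both activation and inhibition register.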

[10] = molecular target: Glucocorticoid receptor (Homo sapiens) (UniProt P04150); assay: GR-GFP Redistribution (AID 450;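 active = compounds whose dose series gives a full or clear partial fitted curve of increased nuclear translocation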; also: potency is read from the fitted curve at half-maximal effect); details: U2OS GR-GFP nuclear translocation, laser cytometry, 2 h
Glucocorticoid receptor (Homo sapiens), sequence (P04150 whole entry, looked up, the tested form may be a part): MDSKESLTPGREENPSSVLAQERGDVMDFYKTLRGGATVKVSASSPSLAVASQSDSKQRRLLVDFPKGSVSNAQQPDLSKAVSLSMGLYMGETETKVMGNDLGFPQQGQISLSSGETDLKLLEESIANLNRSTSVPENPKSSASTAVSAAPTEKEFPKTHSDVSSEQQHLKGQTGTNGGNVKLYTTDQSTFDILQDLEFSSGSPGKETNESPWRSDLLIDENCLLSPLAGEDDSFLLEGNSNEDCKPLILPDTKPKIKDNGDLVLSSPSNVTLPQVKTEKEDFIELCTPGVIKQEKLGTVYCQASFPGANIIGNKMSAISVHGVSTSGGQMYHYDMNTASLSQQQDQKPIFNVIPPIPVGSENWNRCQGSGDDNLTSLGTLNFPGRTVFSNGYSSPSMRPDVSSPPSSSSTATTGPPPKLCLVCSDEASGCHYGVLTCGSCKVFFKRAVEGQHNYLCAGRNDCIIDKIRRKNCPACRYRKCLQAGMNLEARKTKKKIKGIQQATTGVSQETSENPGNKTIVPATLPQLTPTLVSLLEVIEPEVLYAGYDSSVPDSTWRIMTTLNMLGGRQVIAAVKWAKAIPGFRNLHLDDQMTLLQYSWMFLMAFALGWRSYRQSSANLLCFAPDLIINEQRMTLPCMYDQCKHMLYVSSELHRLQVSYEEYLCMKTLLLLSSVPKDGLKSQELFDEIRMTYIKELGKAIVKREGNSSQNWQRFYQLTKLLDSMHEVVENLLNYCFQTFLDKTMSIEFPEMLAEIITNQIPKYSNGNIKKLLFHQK

[11] = molecular target: Glucocorticoid receptor (Homo sapiens) (UniProt P04150); assay: GR-EFC Redistribution (AID 451; calls by dose curve; also: potency is read from the fitted curve at half-maximal effect); details: CHO-K1 GR-EFC translocation, beta-gal luminescence, 2 h
How it was run: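 CHO-K1 cells expressing nuclear EA and GR-ED fragments of b-gal; compounds titrated up to 46 uM final, 2 h at 37 C. GR nuclear translocation read as complemented b-gal luminescence after 1 h RT detection.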

[12] = molecular target: Cytochrome P450 1A2 (Homo sapiens) (UniProt P05177); assay: p450-cyp1a2 (AID 410; calls by dose curve;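 also: -100% = full effect of reference inhibitor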)
Cytochrome P450 1A2 (Homo sapiens), sequence (P05177 whole entry, looked up): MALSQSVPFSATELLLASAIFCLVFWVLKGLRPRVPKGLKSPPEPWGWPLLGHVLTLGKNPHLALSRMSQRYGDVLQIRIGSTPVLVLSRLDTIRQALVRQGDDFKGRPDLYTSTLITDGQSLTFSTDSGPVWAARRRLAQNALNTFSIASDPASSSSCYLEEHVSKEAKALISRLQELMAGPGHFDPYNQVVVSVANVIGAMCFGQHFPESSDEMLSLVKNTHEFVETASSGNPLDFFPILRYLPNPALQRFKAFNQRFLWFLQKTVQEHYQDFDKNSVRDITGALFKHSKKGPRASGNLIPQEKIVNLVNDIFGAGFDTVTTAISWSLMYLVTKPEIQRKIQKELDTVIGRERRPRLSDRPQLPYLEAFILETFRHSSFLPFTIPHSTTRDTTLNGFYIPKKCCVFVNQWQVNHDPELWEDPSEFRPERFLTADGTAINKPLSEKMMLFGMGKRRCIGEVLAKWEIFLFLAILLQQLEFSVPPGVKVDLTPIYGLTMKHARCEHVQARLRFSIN
How it was run: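 20nM CYP1A2 with 100uM Luciferin-ME (at Km) in 100mM KPO4; compound preincubated 10 min, NADPH regeneration added, 60 min at room temperature. Luciferin quantified by luminescence after detection reagent; normalized to 57 uM furafylline.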

[13] = molecular target: Mitogen-activated protein kinase 10 (Mus musculus) (UniProt Q61831); assay: JNK3 AlphaScreen Assay (AID 530; active = well fitted curve in either direction with a large enough effect, not every such curve was filed as active;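 also: kinase came from lysate of stimulated human HepG2 cells; signal reports phosphorylation of biotinylated GST-cJun 1-79 at Ser73 with 10 µM ATP; % is scaled to controls: 0 for no effect and ±100 for the full control effect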)
How it was run: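 Pre-activated (IL-1β/TNFα) JNK3 in HepG2 lysates phosphorylates biotin-GST-cJun(1-79), 10 uM ATP; anti-phospho-cJun(Ser73) AlphaScreen read at room temperature, pH 7.6 Tris buffer. Compounds pre-incubated 15 min as titrations.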

[14] = measured here: cell count channel max response
[15] = measured here: lipid channel max response

O=C(O)COc1cc(Cl)c(Cl)cc1Cl
Potency [1]: inactive | Potency [2]: inactive | Potency [3]: inactive | activity change, negative = inhibition ([4]; at 57.5 µM (top of the series)): 1.28% (inactive) | max response [4, 14]: 13.2% | max response [4, 15]: 18.6% | Potency [5]: inactive

O=C1C=C2C=CC3C[C@@]2(O1)C1CCCCN31 (stereo partly specified)
Potency [2]: inactive | Potency [3]: inactive | activity change, negative = inhibition ([4]; at 57.5 µM (top of the series)): 4.29% (inactive) | max response [4, 14]: 5.82% | max response [4, 15]: 10.8% | Potency [6]: inactive | Potency [5]: inactive | Potency [7]: inactive | Potency ([8]; parasite line A): 11.2 µM (active) | Potency ([8]; parasite line B): 8.91 µM (active) | Potency (AS120): 10 µM (active) | Potency (ATS189): 11.2 µM (active) | Potency (DFO2036): 12.6 µM (active)

O=C1CCCC2[C@@H]3CCCN4CCC[C@@H](CN12)C34 (stereo partly specified)
Potency [1]: inactive | activity change, negative = inhibition ([4]; at 57.5 µM (top of the series)): 4.15% (inactive) | max response [4, 14]: 4.45% | max response [4, 15]: 7.09% | Potency [5]: inactive

CN1C2CC(OC(=O)C(CO)c3ccccc3)C[C@@H]1[C@H]1OC21 (stereo partly specified)
activity change, negative = inhibition ([4]; at 57.5 µM (top of the series)): 7.13% (inactive) | max response [4, 14]: 12.9% | max response [4, 15]: 25.6% | Potency [5]: inactive

CCc1cccc(C)c1N(C(=O)CCl)C(C)COC (stereo unspecified)
Potency [1]: inactive | Potency [2]: inactive | Potency [3]: inactive | activity change, negative = inhibition ([4]; at 57.5 µM (top of the series)): 1.46% (inactive) | max response [4, 14]: 1.84% | max response [4, 15]: 4.99% | Potency [5]: inactive

CC(C)OC(=O)Nc1cccc(Cl)c1
Potency [1]: inactive | Potency [2]: inactive | Potency [3]: inactive | activity change, negative = inhibition ([4]; at 57.5 µM (top of the series)): 8.95% (inactive) | max response [4, 14]: 5.17% | max response [4, 15]: 15.8% | Potency [5]: inactive

N#Cc1c(Cl)cccc1Cl
Potency [1]: inactive | Potency [2]: inactive | Potency [3]: inactive | activity change, negative = inhibition ([4]; at 57.5 µM (top of the series)): 7.12% (inactive) | max response [4, 14]: 9.19% | max response [4, 15]: 14.3% | Potency [5]: inactive

CC(C)CC(CN)CC(=O)O (stereo unspecified)
Potency [1]: inactive | Potency [2]: inactive | activity change, negative = inhibition ([4]; at 57.5 µM (top of the series)): 8.71% (inactive) | max response [4, 14]: 14.3% | max response [4, 15]: 26.2% | Potency [6]: inactive | Potency [5]: inactive | Potency [7]: inactive

C[C@@]12CC[C@H]3[C@@H](CC[C@]4(O)C[C@H](O)CC[C@@]34C=O)[C@]1(O)CC[C@@H]2C1=CC(=O)OC1
outcome [9]: inactive | Potency [10]: > 20.6 µM (inactive) | Potency [11]: > 20.6 µM (inactive) | activity change, negative = inhibition ([4]; at 25.7 µM (top of the series)): -0.542% (inactive) | max response [4, 14]: 6.59% | max response [4, 15]: 6.37% | Potency [5]: inactive

CC(=O)O[C@H]1C[C@@H](O[C@@H]2[C@H](C)O[C@H](O[C@@H]3[C@H](C)O[C@H](O[C@@H]4CC[C@@]5(C)[C@@H](CC[C@]6(C)[C@]5(C)C[C@H](O)[C@]5(C)[C@@H](C7=CC(=O)OC7)CC[C@@]56O)C4)C[C@@H]3O)C[C@@H]2O)O[C@@H](C)[C@H]1O[C@H]1O[C@@H](CO)[C@@H](O)[C@@H](O)[C@@H]1O
Potency [12]: inactive | Potency [10]: > 20.6 µM (inactive) | outcome [13]: inactive | activity change, negative = inhibition ([4]; at 25.7 µM (top of the series)): -1.77% (inactive) | max response [4, 14]: -6.91% | max response [4, 15]: -8.38% | Potency [5]: inactive

O=C1CC2OCC=C3CN4CC[C@]56c7ccccc7N1[C@H]5[C@H]2C3C[C@H]46 (stereo partly specified)
activity change, negative = inhibition ([4]; at 57.5 µM (top of the series)): 9.09% (inactive) | max response [4, 14]: 14.5% | max response [4, 15]: 20.7% | Potency [5]: inactive
